Test results reported in PubChem BioAssay (NCI).
About 83,000 compounds went through this panel and 20% of them were active in at least one assay; those are over-represented in the sample as a whole.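 Activity criterion: percent growth below 10, measured after cells in 96-well plates were exposed to a single compound concentration for 48 hours.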 The source made the active and inactive calls.

Legend:
Test in all cases: NCI-60 one-dose screen, 48 h (100 = growth as untreated, 0 = no growth, -100 = all killed)
Settings in all cases: 10 µM unless noted
DU-145 prostate = tested on: DU-145 prostate
K-562 leukemia = tested on: K-562 leukemia
MALME-3M melanoma = tested on: MALME-3M melanoma
MDA-MB-231 breast = tested on: MDA-MB-231 breast
RXF 393 renal = tested on: RXF 393 renal
SF-268 CNS = tested on: SF-268 CNS
SF-295 CNS = tested on: SF-295 CNS
SF-539 CNS = tested on: SF-539 CNS
UACC-257 melanoma = tested on: UACC-257 melanoma
M14 melanoma = tested on: M14 melanoma
HCT-15 colon = tested on: HCT-15 colon
HT29 colon = tested on: HT29 colon
SNB-75 CNS = tested on: SNB-75 CNS
SNB-19 CNS = tested on: SNB-19 CNS
U251 CNS = tested on: U251 CNS
PC-3 prostate = tested on: PC-3 prostate
SK-MEL-5 melanoma = tested on: SK-MEL-5 melanoma
UACC-62 melanoma = tested on: UACC-62 melanoma
LOX IMVI melanoma = tested on: LOX IMVI melanoma
SK-MEL-28 melanoma = tested on: SK-MEL-28 melanoma

Measured: growth

O=c1[nH]ccc2nc(N3CCC(O)CC3)nc(Nc3ccc(N4CCOCC4)cc3)c12
inactive: DU-145 prostate 59.8% | K-562 leukemia 70.1% | MALME-3M melanoma 28.4% | MDA-MB-231 breast 64.3% | RXF 393 renal 15.6% | SF-268 CNS 61.9% | SF-295 CNS 108% | SF-539 CNS 28.7% | UACC-257 melanoma 53.2% | M14 melanoma 41.4% | HCT-15 colon 31.2% | HT29 colon 23.2% | SNB-75 CNS 63.5% | SNB-19 CNS 97.1% | U251 CNS 88.2% | PC-3 prostate 89.8% | SK-MEL-5 melanoma 39% | UACC-62 melanoma 80.3% | LOX IMVI melanoma 46.4% | SK-MEL-28 melanoma 82.6%

C=CCOC1=CC(=O)c2ccccc2C1=O
inactive: DU-145 prostate 59.9% | K-562 leukemia 26.8% | MALME-3M melanoma 69% | MDA-MB-231 breast 77.3% | RXF 393 renal 111% | SF-268 CNS 82% | SF-295 CNS 98.1% | SF-539 CNS 116% | UACC-257 melanoma 55.8% | M14 melanoma 79.5% | HCT-15 colon 94.9% | HT29 colon 80.5% | SNB-75 CNS 48% | SNB-19 CNS 104% | U251 CNS 86.7% | PC-3 prostate 85.9% | SK-MEL-5 melanoma 27.3% | UACC-62 melanoma 57% | SK-MEL-28 melanoma 87%
active: LOX IMVI melanoma 3.82%

CC(C)(C)CC(C)(C)Nc1c(-c2ccncc2)nc2cnccn12
inactive: DU-145 prostate 106% | K-562 leukemia 98.4% | MALME-3M melanoma 110% | MDA-MB-231 breast 95% | RXF 393 renal 93.8% | SF-268 CNS 98.6% | SF-295 CNS 101% | SF-539 CNS 93.8% | UACC-257 melanoma 103% | M14 melanoma 100% | HCT-15 colon 97.9% | HT29 colon 93% | SNB-75 CNS 80.4% | SNB-19 CNS 97.3% | U251 CNS 99.2% | PC-3 prostate 97.7% | SK-MEL-5 melanoma 99.4% | UACC-62 melanoma 92.9% | LOX IMVI melanoma 98.8% | SK-MEL-28 melanoma 112%

COCCc1ccc(OCC(O)CNC(C)C)cc1 (stereo not given)
inactive: DU-145 prostate 109% | K-562 leukemia 101% | MALME-3M melanoma 97.5% | MDA-MB-231 breast 101% | RXF 393 renal 128% | SF-268 CNS 104% | SF-295 CNS 101% | SF-539 CNS 106% | UACC-257 melanoma 96.3% | M14 melanoma 92.4% | HCT-15 colon 102% | HT29 colon 98.9% | SNB-75 CNS 90.4% | SNB-19 CNS 105% | U251 CNS 98.2% | PC-3 prostate 96.6% | SK-MEL-5 melanoma 108% | UACC-62 melanoma 113% | LOX IMVI melanoma 96.6% | SK-MEL-28 melanoma 98.9%

NCCCNc1nc2ccccc2c2c(=O)c3cccc(Cl)c3sc12
inactive: MALME-3M melanoma 41.6% | RXF 393 renal 29.5% | SF-268 CNS 26.5% | SF-295 CNS 26.8% | SF-539 CNS 66.3% | UACC-257 melanoma 72.8% | SNB-75 CNS 41.7% | SNB-19 CNS 49.8% | PC-3 prostate 43.8% | SK-MEL-5 melanoma 60.3% | UACC-62 melanoma 51.4% | SK-MEL-28 melanoma 53.2%
active: DU-145 prostate -14.3% | K-562 leukemia -21.1% | MDA-MB-231 breast -18.3% | M14 melanoma -46.4% | HCT-15 colon -79.6% | HT29 colon -63.2% | U251 CNS -51.7% | LOX IMVI melanoma -90%

C#CCOc1nc(C)cc(C)c1C#N
inactive: DU-145 prostate 104% | K-562 leukemia 100% | MALME-3M melanoma 99% | MDA-MB-231 breast 94.5% | RXF 393 renal 106% | SF-268 CNS 99.6% | SF-295 CNS 104% | SF-539 CNS 97.9% | UACC-257 melanoma 103% | M14 melanoma 98.1% | HCT-15 colon 96% | HT29 colon 107% | SNB-75 CNS 79.6% | SNB-19 CNS 96.2% | U251 CNS 98.1% | PC-3 prostate 140% | SK-MEL-5 melanoma 98.9% | UACC-62 melanoma 93.5% | LOX IMVI melanoma 97.4% | SK-MEL-28 melanoma 111%

COc1cc(C(=O)/C=C/c2c(C(F)(F)F)nc3sccn23)cc(OC)c1OC
inactive: DU-145 prostate 10.7% | MALME-3M melanoma 78.6% | MDA-MB-231 breast 29.1% | SF-268 CNS 16.1% | UACC-257 melanoma 13.4% | SNB-75 CNS 29.8% | SNB-19 CNS 20.7% | PC-3 prostate 16.4%
active: K-562 leukemia -16.1% | RXF 393 renal -55.7% | SF-295 CNS -2.07% | SF-539 CNS -59.1% | M14 melanoma -39.2% | HCT-15 colon -62.2% | HT29 colon -11.8% | U251 CNS 4.46% | SK-MEL-5 melanoma 5.95% | UACC-62 melanoma -13.8% | LOX IMVI melanoma -57.9% | SK-MEL-28 melanoma -18.4%

COc1ccc(C2CC(c3cccc(OC)c3)=NN2C(=O)c2cc(OC)c(OC)c(OC)c2)cc1 (stereo not given)
active: DU-145 prostate -24.7% | K-562 leukemia 5.93% | SF-295 CNS 7.64% | SF-539 CNS -16% | SK-MEL-5 melanoma -3.53%
inactive: MALME-3M melanoma 37.7% | MDA-MB-231 breast 33.6% | RXF 393 renal 23.4% | SF-268 CNS 41.4% | UACC-257 melanoma 65% | M14 melanoma 16.5% | HCT-15 colon 30.9% | HT29 colon 14% | SNB-75 CNS 22.3% | SNB-19 CNS 28.5% | U251 CNS 35.5% | PC-3 prostate 25.7% | UACC-62 melanoma 37.9% | LOX IMVI melanoma 35.5% | SK-MEL-28 melanoma 56.2%
